Compounds with a hit are over-represented: about 1.1% of the library has one in this group of screens.
VLA-4 inh = inhibition in human VLA-4 binding assay, primary screen, VLA-4 allosteric modulator project, MLPCN library, flow cytometry, VLA-4 expressing cells; ligand binding flow cytometry; Integrin alpha-4 (Homo sapiens), P13612; inhibition, % (about 7 µM as worked out from the volumes in the protocol); actives 0.2% (n = 330,000); AID 2557, 2010; in the data active means inhibition above about 50%
NTR1 agonist = agonists of human NTR1, primary screen, imaging, U2OS cells, beta-arrestin-GFP, high content | Neurotensin receptor type 1 (Homo sapiens), P30989 | NTR1-U2OS beta-arrestin-GFP spot imaging, agonist mode | activation, % at 20 µM | actives 0.17% (n = 330,000) | AID 493036, 2011;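 active means activation at or above 40% of the spot to cytoplasm intensity ratio, with at least 20 cells analyzed; inconclusive means wells under 20 cells, flagged as cytotoxic or low count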;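 further: 0% = DMSO without peptide and 100% = 100 nM NTR1 peptide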
AI-2 QS modul = Vibrio harveyi AI-2 quorum sensing modulators, primary screen, JMH597 strain, luminescence/OD600 ratio; Vibrio harveyi JMH597 AI-2 luminescence/OD600 ratio, 9 h; active compounds read low; strain lacks LuxN and CqsS sensors; 0 = neutral-control median; activity change, % at 7.5 µM; actives 0.4% (n = 300,000); AID 2094, 2009; in the data active means activity change below about -75%, passing the limit was not always enough; inconclusive means no clear call, values can overlap the other calls;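 further: luminescence divided by OD600 gain over 9 h not by final OD600 alone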
Pemphigus Ab inh = inhibitors of pemphigus antibody binding to DSG3, primary screen, biochemical, bead-based, flow cytometry, scFv-GFP. Desmoglein-3 (Homo sapiens), P32926. actives 0.48% (n = 310,000). binding (percent of control), % at 10 µM. DSG3-coupled beads, scFv-anti-DSG3-GFP binding; active compounds read low;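 active means binding more than 3 SD below its plate's average and above zero; inconclusive means below that plate limit but binding exactly zero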;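 further: hits lower antibody fragment binding to DSG3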
Target sequence (P32926 whole entry, looked up, the tested form may be a part): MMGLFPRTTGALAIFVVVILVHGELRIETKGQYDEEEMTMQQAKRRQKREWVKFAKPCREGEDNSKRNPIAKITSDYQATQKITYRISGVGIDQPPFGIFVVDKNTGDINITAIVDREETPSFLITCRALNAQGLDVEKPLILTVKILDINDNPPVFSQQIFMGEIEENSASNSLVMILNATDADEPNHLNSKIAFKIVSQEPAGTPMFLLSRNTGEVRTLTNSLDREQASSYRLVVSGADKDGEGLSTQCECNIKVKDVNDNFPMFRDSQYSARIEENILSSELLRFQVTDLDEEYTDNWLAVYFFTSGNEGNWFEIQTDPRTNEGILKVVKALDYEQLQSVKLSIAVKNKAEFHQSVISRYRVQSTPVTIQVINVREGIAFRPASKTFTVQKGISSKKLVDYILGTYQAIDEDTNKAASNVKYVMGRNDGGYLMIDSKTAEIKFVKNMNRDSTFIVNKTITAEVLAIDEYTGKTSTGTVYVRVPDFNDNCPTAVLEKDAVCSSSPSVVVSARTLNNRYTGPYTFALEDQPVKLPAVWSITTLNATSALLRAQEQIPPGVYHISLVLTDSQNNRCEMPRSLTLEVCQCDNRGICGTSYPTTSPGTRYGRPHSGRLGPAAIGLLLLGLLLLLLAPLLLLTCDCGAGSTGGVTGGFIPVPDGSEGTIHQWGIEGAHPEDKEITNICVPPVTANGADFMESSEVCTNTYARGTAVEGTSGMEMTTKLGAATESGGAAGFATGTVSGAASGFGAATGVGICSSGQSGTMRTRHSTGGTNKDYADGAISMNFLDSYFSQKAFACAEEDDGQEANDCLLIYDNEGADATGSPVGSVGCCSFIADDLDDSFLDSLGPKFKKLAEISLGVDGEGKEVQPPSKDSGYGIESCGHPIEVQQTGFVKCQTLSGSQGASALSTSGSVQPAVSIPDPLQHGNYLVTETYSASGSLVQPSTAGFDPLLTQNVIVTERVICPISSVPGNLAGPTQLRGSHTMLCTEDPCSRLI
VLA-4 mod pick = retest of VLA-4 allosteric modulators, confirmation, cell-based, cherry-picked plates, U937, HUTS-21 LIBS antibody | shares compounds with VLA-4 inh | U937 cells, HUTS-21 LIBS mAb binding, flow cytometry; LDV ligand present at threefold Kd | inhibition, % at 6.7 µM | actives 2% (n = 1,300); in the data active means inhibition above about 40%;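 further: 0% = ligand without compound and 100% = no ligand background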
An asterisk follows results filed as active; i = inactive; ? = inconclusive; . = no result shown.

SMILES	VLA-4 inh	NTR1 agonist	AI-2 QS modul	Pemphigus Ab inh	VLA-4 mod pick
O=C(c1ccc(Cl)c(NC2=NC3CS(=O)(=O)CC3S2)c1)N1CCN(c2ccc(F)cc2)CC1 (stereo unspecified)	15	0	16	104	0
Cc1ccc(NC(=O)N(C)c2ccccc2)cc1	-2	.	27	123	-7
Nc1ncnc2c1nc(Br)n2[C@@H]1O[C@@H]2COP(=O)(O)O[C@H]2[C@H]1O	54*	-1	25	93	4
COc1ccc(NC(=O)Nc2ccc3c(c2)C(=O)N([C@H](C)CO)C[C@H](C)[C@@H](CN(C)C(=O)NC2CCCCC2)O3)cc1	50*	-1	.	96	6
COc1ccccc1-n1cnnc1SCc1csc(-c2ccccc2)n1	95*	2	.	109	-8
CCOc1ccccc1NC(=O)Cn1c(=O)oc2cc(Cl)ccc21	13	1	-12	70	2
O=C1C2C3C=CC(O3)C2C(=O)N1Nc1ccccc1 (stereo unspecified)	.	.	.	98	.
CCn1c(O)c(/C=C2\C=Nc3ccccc32)sc1=O	44	-1	1	101	-11
CN(C(=O)Cn1c(=O)oc2ccccc21)C1CCCCC1	-1	-2	.	98	9
CC1(C(=O)NCCCN2CCOCC2)Oc2cccnc2NC1=O (stereo unspecified)	1	-2	12	109	.
O=C(CSc1nncs1)Nc1ccc(N2CCCCC2)cc1	-6	-1	.	106	.
O=C(Nc1ccc2c(c1)C(=O)N(c1ccccc1)C2=O)c1cccs1	50*	2	1	87*	0
O=C(c1cccc(NC2=NC3CS(=O)(=O)CC3S2)c1)N1CCN(c2cccc(Cl)c2)CC1 (stereo unspecified)	10	2	59	102	i
Cc1ccccc1NS(=O)(=O)c1ccc(Cl)cc1	-7	2	6	100	0
Cn1c(N)c(S(=O)(=O)N2CCN(c3ccccc3F)CC2)c(=O)n(C)c1=O	-5	0	19	102	.
Nc1ccc(S(=O)(=O)c2ccccc2)nc1	44	-1	5	93	-10
CNC(=O)Cn1nc(-c2ccc(Cl)cc2)c2ccccc2c1=O	8	0	23	92	.
Cc1cc(Cl)c(S(=O)(=O)NC(C(=O)O)C(C)C)cc1OCC(=O)NC1CCCCC1 (stereo unspecified)	-2	2	33	102	.
COc1ccc(C(C(=O)NC2CCCCC2)N(Cc2cccnc2)C(=O)c2snc(C(N)=O)c2N)cc1 (stereo unspecified)	16	1	11	97	.
O=C1C=CC(=O)N1	32	-2	.	96	.
CCCCn1c(=O)[nH]c(=O)c2c1nc(Cn1ncc(Cl)c(Cl)c1=O)n2CCC	10	15	11	88	.
COc1cc(OC)cc(-c2sc3ccc(OC)cc3c2-c2ccc(OCCN3CCOCC3)cc2)c1	.	10	.	104	6
CC(C)(C)OC(=O)[C@H](Cc1ccccc1)NC(=O)c1[nH]cnc1C(=O)Nc1cccc(Cl)c1	-23	27	12	103	.
C1=C(c2sc3ccccc3c2-c2ccc(OCCN3CCOCC3)cc2)CCCC1	18	1	.	107	.
CCCCCCCCC(=O)N1C(C)CCC1C (stereo unspecified)	.	.	.	110	.
SMILES	VLA-4 inh	NTR1 agonist	AI-2 QS modul	Pemphigus Ab inh	VLA-4 mod pick
Cc1ccc(S(=O)(=O)C2(C(=O)Nc3ccc4c(c3)OCO4)CC2)cc1	51*	-2	3	97	1
CC(=O)c1ccccc1NS(=O)(=O)c1ccc2c(c1)CC(=O)N2	7	1	.	99	2
C=C1CC(C(=O)N/N=C/c2ccccc2)C1	42	-1	-1	.	-22
CCN1CCCC1CNC(=O)C(=O)NC1CC1 (stereo unspecified)	46	3	17	81	-2
COc1ccc(CCNC(=S)N2CCC(C(=O)c3ccc(F)cc3)CC2)cc1OC	13	4	16	100	.
CCCCOc1ncnc2c1[nH]c1ccc(C)cc12	-10	1	22	.	6
CCO[C@H]1OC(C(=O)N2CCN(Cc3ccccc3)CC2)=C[C@@H](C2CCCCC2)[C@@H]1CCCO	53*	4	10	104	0
COc1ccc(C(=O)Nc2nncs2)cc1S(=O)(=O)N1CCOCC1	59*	-2	1	103	-3
CCOC(=O)C1(S(=O)(=O)c2ccc(Cl)cc2)CCN(Cc2ccc(Cl)cc2)CC1	59*	4	26	97	5
CCCCn1nc(C(=O)NCC(c2cccs2)N2CCOCC2)c2ccccc2c1=O (stereo unspecified)	5	0	.	.	.
CCC(=O)Nc1ccc2ccccc2c1	45	-1	13	104	4
Cc1ccc(S(=O)(=O)N2CC(O)C[C@H]2C(=O)OCC(=O)N2CCN(c3ccc(F)cc3)CC2)cc1C (stereo partly specified)	.	.	.	103	.
Cc1cc(=O)n(CCc2ccccc2)c(O)c1C#N	0	1	17	103	.
Cc1nc(C)c(C(=O)OCC(=O)Nc2ccc(C)c(C)c2)s1	.	.	.	99	.
Cc1ccc(-c2nn3c(C)nnc3c3ccccc23)cc1S(=O)(=O)NCCN1CCOCC1	0	0	25	106	-10
COc1ccc(CN2C(=O)c3cccnc3C2=O)cc1S(=O)(=O)N1CC(C)Oc2ccccc21 (stereo unspecified)	56*	2	23	98	0
CCOC(=O)CSc1nnc(CNC(=O)c2ccc(S(=O)(=O)N3CCOCC3)cc2)n1C	42	-1	16	83	9
COc1ccc(OCC(=O)N(C)CC2COc3ccccc3O2)cc1 (stereo unspecified)	-6	-2	.	93	.
Cc1cccc(NC(=O)C2CCN(C(=O)c3ccccc3C)CC2)n1	-3	-1	.	97	-3
Cc1cc(C(=O)NNC(=O)C2CCCC2)c(C)o1	70*	1	4	.	-4
Cc1cc(C)c(S(=O)(=O)Nc2ccc3c4c(cccc24)CC3)c(C)c1	2	10	-3	123	.
Cc1c(S(=O)(=O)N2CCN(c3cccc(C(F)(F)F)c3)CC2)c(=O)n(C)c(=O)n1C	17	-3	44	87	.
COc1ccc(N(CC(=O)Nc2ccc(OC)c(Cl)c2)S(=O)(=O)c2c(C)noc2C)cc1	17	8	33	102	.
CCOC(=O)CSc1nc(C)[nH]c1[N+](=O)[O-]	41	-2	30	84	0
Cc1[nH]n(-c2ccccc2)c(=O)c1N=Nc1cccc(C(=O)O)c1	3	-1	78	92	.
NC(=O)CN1C(=O)C(=O)N(Cc2ccccc2)C1=O	42	2	10	96	0
CCCC(=O)Nc1nnc(SCC(=O)Nc2ccc(OCC)cc2)s1	.	.	.	96	.
O=C(NCCc1nc2ccccc2[nH]1)/C(=C/c1ccco1)NC(=O)c1ccco1	5	0	-10	.	.
COCCCN1CC(=O)N2C(c3cccc(C)c3)c3[nH]c4ccccc4c3C[C@H]2C1=O (stereo partly specified)	10	-1	18	90	.
